Results from PubChem BioAssay (EPA / NIEHS).
Calls of active or inactive are those of the source. The calls were made as follows: active = hit-call score of the fitted dose curve at least 0.9, where 1 is the maximum; inactive = score below 0.9.

Experiment: ATG_ISRE_CIS: Attagene CIS-FACTORIAL HepG2 Assay for human Interferon Regulatory Factor 1 (IRF1) binding to an Interferon-Stimulated Response Element (ISRE) (AID 2282948)
Conditions: HepG2 ISRE cis-reporter (Attagene), mRNA transcription readout; actives raise or lower the signal
Procedure, shortened: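 HepG2 cells transiently transfected with multiplexed cis-promoter reporter units; after 24 h compound exposure, reporter mRNA quantified by RT-PCR, FAM labelling, HpaI digestion and capillary electrophoresis. Bidirectional fit versus DMSO baseline.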

outcome, inactive:
c1ccc2occc2c1
CN(C)CCCN1c2ccccc2Sc2ccc(Cl)cc21
O=C1CCCCC1
Nc1nc(=S)c2[nH]cnc2[nH]1
CO[C@@H]1COCC[C@@H]1N[C@@H]1CC[C@@](C(=O)N2CCc3ncc(C(F)(F)F)cc3C2)(C(C)C)C1
CCCCCCCCCCCCCCCCO
CC(=O)OC1CC(C)OC(C)O1 (configuration not stated)
CC1(C)C(=O)NC(=O)N1CO
Cn1cnc2c1c(=O)[nH]c(=O)n2C
CC(C)(O)c1ccc(CNC(=O)c2cccnc2Oc2ccc(F)cc2)cc1
CCCC(=O)O
O=C(O)c1cccnc1
COC(=O)CCC(=O)OC
C#CC(O)C(CC)CCCC (configuration not stated)
NCCOCCOCCN
NC=O
O=C(O)c1[nH]n(-c2ccc(S(=O)(=O)O)cc2)c(=O)c1N=Nc1ccc(S(=O)(=O)O)cc1
Nc1nc(Cl)nc2c1ncn2[C@H]1C[C@H](O)[C@@H](CO)O1
CCCCCCCCCCCCCCOS(=O)(=O)O
Cc1cn([C@H]2C=C[C@@H](CO)O2)c(=O)[nH]c1=O
Cc1c(C)c2c(c(C)c1O)CCC(C)(COc1ccc(CC3SC(=O)NC3=O)cc1)O2 (configuration not stated)
CC1=C(C)S(=O)(=O)CCS1(=O)=O
O=C1O[C@H]([C@H](O)CO)C(O)=C1O
OCC(CO)n1cnc(-c2ccc(F)cc2)c1-c1ccnc(Oc2ccccc2)n1
CC(C)COC(=O)CCCCC(=O)OCC(C)C

AC50, active:
CC(C)OC(=O)C(C)(C)Oc1ccc(C(=O)c2ccc(Cl)cc2)cc1 49 µM
Cc1ccc(C(C)(C)C)c(O)c1 138 µM
CCc1nc(N)nc(N)c1-c1ccc(Cl)cc1 100 µM
CCc1cc(C2=C(C(=O)O)N(c3ccccc3C(F)(F)F)S(=O)(=O)c3ccccc32)cc2c1OCO2 149 µM

Experiment: ATG_M_32_CIS: Attagene CIS-FACTORIAL HepG2 Assay for M32 Transcription Factor (Internal Marker) (AID 2282949);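 also: background control marker of the multiplexed CIS panel rather than a real target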
Conditions: HepG2 Attagene cis-factorial M32 reporter, mRNA; actives raise or lower the signal
Procedure, shortened: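 HepG2 cells transiently transfected with multiplexed cis-regulated reporter units, dosed 24 h. Reporter mRNA quantified by RT-PCR, 6-FAM labelling, HpaI digestion and capillary electrophoresis; bidirectional fit vs DMSO.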

outcome, inactive:
c1ccc2occc2c1
CN(C)CCCN1c2ccccc2Sc2ccc(Cl)cc21
O=C1CCCCC1
CC(C)OC(=O)C(C)(C)Oc1ccc(C(=O)c2ccc(Cl)cc2)cc1
Cc1ccc(C(C)(C)C)c(O)c1
Nc1nc(=S)c2[nH]cnc2[nH]1
CO[C@@H]1COCC[C@@H]1N[C@@H]1CC[C@@](C(=O)N2CCc3ncc(C(F)(F)F)cc3C2)(C(C)C)C1
CCCCCCCCCCCCCCCCO
CC(=O)OC1CC(C)OC(C)O1 (configuration not stated)
CC1(C)C(=O)NC(=O)N1CO
Cn1cnc2c1c(=O)[nH]c(=O)n2C
CC(C)(O)c1ccc(CNC(=O)c2cccnc2Oc2ccc(F)cc2)cc1
CCCC(=O)O
O=C(O)c1cccnc1
COC(=O)CCC(=O)OC
NCCOCCOCCN
NC=O
O=C(O)c1[nH]n(-c2ccc(S(=O)(=O)O)cc2)c(=O)c1N=Nc1ccc(S(=O)(=O)O)cc1
Nc1nc(Cl)nc2c1ncn2[C@H]1C[C@H](O)[C@@H](CO)O1
CCCCCCCCCCCCCCOS(=O)(=O)O
Cc1cn([C@H]2C=C[C@@H](CO)O2)c(=O)[nH]c1=O
Cc1c(C)c2c(c(C)c1O)CCC(C)(COc1ccc(CC3SC(=O)NC3=O)cc1)O2 (configuration not stated)
CC1=C(C)S(=O)(=O)CCS1(=O)=O
O=C1O[C@H]([C@H](O)CO)C(O)=C1O
CCc1cc(C2=C(C(=O)O)N(c3ccccc3C(F)(F)F)S(=O)(=O)c3ccccc32)cc2c1OCO2
OCC(CO)n1cnc(-c2ccc(F)cc2)c1-c1ccnc(Oc2ccccc2)n1
CC(C)COC(=O)CCCCC(=O)OCC(C)C

AC50, active:
C#CC(O)C(CC)CCCC (configuration not stated) 157 µM
CCc1nc(N)nc(N)c1-c1ccc(Cl)cc1 174 µM

Experiment: ATG_M_06_CIS: Attagene CIS-FACTORIAL HepG2 Assay for M06 Transcription Factor (Internal Marker) (AID 2282950)
Conditions: HepG2 Attagene CIS-FACTORIAL M06 internal marker reporter; actives raise or lower the signal
Procedure, shortened: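 HepG2 liver cells, 24 h exposure. Reporter transcripts from transfected cis-element constructs quantified by RT-PCR/capillary electrophoresis fluorescence. Bidirectional curve fit against DMSO.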

outcome, inactive:
c1ccc2occc2c1
CN(C)CCCN1c2ccccc2Sc2ccc(Cl)cc21
O=C1CCCCC1
CC(C)OC(=O)C(C)(C)Oc1ccc(C(=O)c2ccc(Cl)cc2)cc1
Cc1ccc(C(C)(C)C)c(O)c1
Nc1nc(=S)c2[nH]cnc2[nH]1
CO[C@@H]1COCC[C@@H]1N[C@@H]1CC[C@@](C(=O)N2CCc3ncc(C(F)(F)F)cc3C2)(C(C)C)C1
CCCCCCCCCCCCCCCCO
CC(=O)OC1CC(C)OC(C)O1 (configuration not stated)
CC1(C)C(=O)NC(=O)N1CO
Cn1cnc2c1c(=O)[nH]c(=O)n2C
CC(C)(O)c1ccc(CNC(=O)c2cccnc2Oc2ccc(F)cc2)cc1
CCCC(=O)O
O=C(O)c1cccnc1
COC(=O)CCC(=O)OC
C#CC(O)C(CC)CCCC (configuration not stated)
NCCOCCOCCN
NC=O
O=C(O)c1[nH]n(-c2ccc(S(=O)(=O)O)cc2)c(=O)c1N=Nc1ccc(S(=O)(=O)O)cc1
CCc1nc(N)nc(N)c1-c1ccc(Cl)cc1
Nc1nc(Cl)nc2c1ncn2[C@H]1C[C@H](O)[C@@H](CO)O1
CCCCCCCCCCCCCCOS(=O)(=O)O
Cc1cn([C@H]2C=C[C@@H](CO)O2)c(=O)[nH]c1=O
Cc1c(C)c2c(c(C)c1O)CCC(C)(COc1ccc(CC3SC(=O)NC3=O)cc1)O2 (configuration not stated)
CC1=C(C)S(=O)(=O)CCS1(=O)=O
O=C1O[C@H]([C@H](O)CO)C(O)=C1O
CCc1cc(C2=C(C(=O)O)N(c3ccccc3C(F)(F)F)S(=O)(=O)c3ccccc32)cc2c1OCO2
OCC(CO)n1cnc(-c2ccc(F)cc2)c1-c1ccnc(Oc2ccccc2)n1
CC(C)COC(=O)CCCCC(=O)OCC(C)C
